# Experiments:
# Conditions in all cases: concentration: 1 μM, replicates: in singlicate; n = 1
# [1] = test system: FGFR1
# [2] = test system: FGFR2
# [3] = test system: FGFR3
# [4] = test system: FGFR4
# [5] = test system: FGR
# [6] = test system: FLT1
# [7] = test system: FLT3-autoinhibited
# [8] = test system: FLT3
# [9] = test system: FLT4
# [10] = test system: FRK
# [11] = test system: FYN
# [12] = test system: GAK
# [13] = test system: T1, GCN2(Kin.Dom.2,S808G)
# T1 construct: gene EIF2AK4
# [14] = test system: GRK1
# [15] = test system: T2, GRK2
# T2 construct: gene ADRBK1
# [16] = test system: T3, GRK3
# T3 construct: gene ADRBK2
# [17] = test system: GRK4
# [18] = test system: GRK7
# [19] = test system: GSK3A
# [20] = test system: GSK3B
# 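Note: KINOMEscan kinase panel screen.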
structure (smiles),measurement,setting,value
Cl.c1ccc(-c2ccc3c(Nc4ccc5[nH]ccc5c4)ccnc3c2)nc1 [GW440138],%Inh,[1],63%
same,%Inh,[2],63%
same,%Inh,[3],58%
same,%Inh,[4],29%
same,%Inh,[5],53%
same,%Inh,[6],98.1%
same,%Inh,[7],0%
same,%Inh,[8],0%
same,%Inh,[9],92.9%
same,%Inh,[10],17%
same,%Inh,[11],46%
same,%Inh,[12],64%
same,%Inh,[13],0%
same,%Inh,[14],0%
same,%Inh,[15],0%
same,%Inh,[16],50%
same,%Inh,[17],0%
same,%Inh,[18],0%
same,%Inh,[19],26%
same,%Inh,[20],0%
CCCCc1nn2ncccc2c1-c1ccnc(Nc2ccc(N3CCN(C)CC3)cc2)n1 [GW684941],%Inh,[1],97.9%
same,%Inh,[2],96.9%
same,%Inh,[3],89%
same,%Inh,[4],68%
same,%Inh,[5],91.9%
same,%Inh,[6],98%
same,%Inh,[7],93.3%
same,%Inh,[8],99.5%
same,%Inh,[9],95.6%
same,%Inh,[10],95%
same,%Inh,[11],58%
same,%Inh,[12],91.7%
same,%Inh,[13],93%
same,%Inh,[14],0%
same,%Inh,[15],0%
same,%Inh,[16],62%
same,%Inh,[17],16%
same,%Inh,[18],0%
same,%Inh,[19],7%
same,%Inh,[20],5%
Cn1cc(-c2[nH]c3cc(NC(=O)[C@H](N)C4CCCCC4)cc4c3c2C=NNC4=O)cn1,%Inh,[1],97.9%
same,%Inh,[2],89%
same,%Inh,[3],86%
same,%Inh,[4],97.3%
same,%Inh,[5],87%
same,%Inh,[6],81%
same,%Inh,[7],96.3%
same,%Inh,[8],100%
same,%Inh,[9],99.5%
same,%Inh,[10],0%
same,%Inh,[11],89%
same,%Inh,[12],99.8%
same,%Inh,[13],99.3%
same,%Inh,[14],11%
same,%Inh,[15],96.9%
same,%Inh,[16],100%
same,%Inh,[17],97.1%
same,%Inh,[18],40%
same,%Inh,[19],0%
same,%Inh,[20],2%
COCCOCCOc1cc2ncc3c4ccc(C#N)cc4[nH]c3c2cc1OC,%Inh,[1],0%
same,%Inh,[2],25%
same,%Inh,[3],18%
same,%Inh,[4],4%
same,%Inh,[5],30%
same,%Inh,[6],17%
same,%Inh,[7],90.1%
same,%Inh,[8],99.5%
same,%Inh,[9],20%
same,%Inh,[10],16%
same,%Inh,[11],15%
same,%Inh,[12],99.3%
same,%Inh,[13],94.6%
same,%Inh,[14],29%
same,%Inh,[15],7%
same,%Inh,[16],0%
same,%Inh,[17],83%
same,%Inh,[18],0%
same,%Inh,[19],0%
same,%Inh,[20],0%
CN(c1ccc(NC(=O)Nc2cc(C(F)(F)F)ccc2F)cc1)c1ccnc(Nc2ccc(S(N)(=O)=O)cc2)n1 [GW809893],%Inh,[1],76%
same,%Inh,[2],70%
same,%Inh,[3],22%
same,%Inh,[4],14%
same,%Inh,[5],94.7%
same,%Inh,[6],98.3%
same,%Inh,[7],82%
same,%Inh,[8],98.6%
same,%Inh,[9],99.8%
same,%Inh,[10],99%
same,%Inh,[11],83%
same,%Inh,[12],0%
same,%Inh,[13],0%
same,%Inh,[14],17%
same,%Inh,[15],13%
same,%Inh,[16],0%
same,%Inh,[17],25%
same,%Inh,[18],6%
same,%Inh,[19],68%
same,%Inh,[20],12%
COc1cc(Nc2nccc(N3CCC(NC(=O)Nc4cccc(C(C)=O)c4)C3)n2)cc(OC)c1OC (stereo not shown) [GSK1379753],%Inh,[1],3%
same,%Inh,[2],0%
same,%Inh,[3],9%
same,%Inh,[4],14%
same,%Inh,[5],14%
same,%Inh,[6],19%
same,%Inh,[7],0%
same,%Inh,[8],63%
same,%Inh,[9],6%
same,%Inh,[10],0%
same,%Inh,[11],40%
same,%Inh,[12],34%
same,%Inh,[13],0%
same,%Inh,[14],2%
same,%Inh,[15],0%
same,%Inh,[16],16%
same,%Inh,[17],0%
same,%Inh,[18],0%
same,%Inh,[19],0%
same,%Inh,[20],1%
CCc1ccc(-c2ccc3c(c2)-c2c(cnn2C)S(=O)(=O)N3C)cc1,%Inh,[1],3%
same,%Inh,[2],0%
same,%Inh,[3],0%
same,%Inh,[4],0%
same,%Inh,[5],0%
same,%Inh,[6],0%
same,%Inh,[7],9%
same,%Inh,[8],0%
same,%Inh,[9],0%
same,%Inh,[10],0%
same,%Inh,[11],3%
same,%Inh,[12],8%
same,%Inh,[13],16%
same,%Inh,[14],11%
same,%Inh,[15],0%
same,%Inh,[16],0%
same,%Inh,[17],16%
same,%Inh,[18],0%
same,%Inh,[19],0%
same,%Inh,[20],13%
Oc1cc(Nc2ccnc3cc(I)ccc23)ccc1F [GW552771],%Inh,[1],23%
same,%Inh,[2],0%
same,%Inh,[3],13%
same,%Inh,[4],0%
same,%Inh,[5],84%
same,%Inh,[6],44%
same,%Inh,[7],0%
same,%Inh,[8],0%
same,%Inh,[9],45%
same,%Inh,[10],72%
same,%Inh,[11],62%
same,%Inh,[12],85%
same,%Inh,[13],8%
same,%Inh,[14],0%
same,%Inh,[15],0%
same,%Inh,[16],65%
same,%Inh,[17],10%
same,%Inh,[18],0%
same,%Inh,[19],17%
same,%Inh,[20],0%

# — PMC5540273 (PLoS ONE, 2017)
